Data from PubChem BioAssay (EPA / NIEHS).
Inconclusive results are not listed. Active and inactive are the calls of the source. The calls were made as follows: active = hit-call score of the fitted dose curve at least 0.9, where 1 is the maximum; inconclusive = response in the unintended direction; inactive = score below 0.9.

Legend:
[1] = biological target: rat Thyrotropin Releasing Hormone Receptor (TRH), Trhr (gene 25570) (UniProt Q01717); assay: NVS_GPCR_rTRH: NovaScreen (NVS) G Protein-Coupled Receptor Assay for rat Thyrotropin Releasing Hormone Receptor (TRH) (AID 2283329);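 also: hit means lower bound tracer signal versus DMSO baseline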
Sequence of rat Thyrotropin Releasing Hormone Receptor (TRH), Trhr (gene 25570) (Q01717 whole entry, looked up): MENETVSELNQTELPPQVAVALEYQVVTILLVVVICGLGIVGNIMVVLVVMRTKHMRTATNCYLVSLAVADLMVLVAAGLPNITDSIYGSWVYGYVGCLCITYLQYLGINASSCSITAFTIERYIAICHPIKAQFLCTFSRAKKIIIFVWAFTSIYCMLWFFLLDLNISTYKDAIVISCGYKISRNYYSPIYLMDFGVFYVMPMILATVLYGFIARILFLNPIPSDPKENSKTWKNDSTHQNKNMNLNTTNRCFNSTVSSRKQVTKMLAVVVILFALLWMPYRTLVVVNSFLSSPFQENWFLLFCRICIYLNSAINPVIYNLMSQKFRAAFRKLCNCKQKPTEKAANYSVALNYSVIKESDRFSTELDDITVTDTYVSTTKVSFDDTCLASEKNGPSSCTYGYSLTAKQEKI
Method in brief: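 Cell-free radioligand binding on rat forebrain membranes; bound tracer measured by filter-based scintillation counting 4 hours after dosing. Loss of signal versus DMSO baseline indicates displacement; primary screen at 25 uM in duplicate, actives then run in concentration series.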

[2] = biological target: bovine Estrogen Receptor (ER), ESR1 (gene 407238) (UniProt P49884); assay: NVS_NR_bER: NovaScreen (NVS) Nuclear Receptor Binding Assay for bovine Estrogen Receptor (ER) (AID 2283345);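 also: actives lower the bound radioligand count which means they displace the ER ligand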
Sequence of bovine Estrogen Receptor (ER), ESR1 (gene 407238) (P49884 whole entry, looked up): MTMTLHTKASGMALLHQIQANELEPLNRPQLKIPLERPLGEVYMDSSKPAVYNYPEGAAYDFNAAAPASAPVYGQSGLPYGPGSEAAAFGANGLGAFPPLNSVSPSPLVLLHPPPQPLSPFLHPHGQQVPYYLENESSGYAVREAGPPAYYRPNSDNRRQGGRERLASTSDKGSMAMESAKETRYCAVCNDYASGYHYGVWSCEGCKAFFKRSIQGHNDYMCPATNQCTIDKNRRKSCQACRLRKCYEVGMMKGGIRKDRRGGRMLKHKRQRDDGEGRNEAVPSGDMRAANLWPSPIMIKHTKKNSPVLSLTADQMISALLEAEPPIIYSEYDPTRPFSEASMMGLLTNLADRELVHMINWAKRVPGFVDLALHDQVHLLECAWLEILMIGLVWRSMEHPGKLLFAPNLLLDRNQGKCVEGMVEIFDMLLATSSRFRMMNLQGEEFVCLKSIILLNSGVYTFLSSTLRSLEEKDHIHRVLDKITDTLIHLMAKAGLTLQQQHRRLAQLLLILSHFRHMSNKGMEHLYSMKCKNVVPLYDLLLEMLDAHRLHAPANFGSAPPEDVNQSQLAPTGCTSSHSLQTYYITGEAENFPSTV
Method in brief: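 Cell-free radioligand binding with receptor from bovine uterine membranes, read by scintillation counting 18 h after dosing. Loss of specific binding was scored against DMSO; primary screen at 25 uM in duplicate, actives then run as concentration series.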

[3] = biological target: chimpanzee Androgen Receptor (AR), AR (gene 747460) (UniProt O97775); assay: NVS_NR_cAR: NovaScreen (NVS) Nuclear Receptor Binding Assay for chimpanzee Androgen Receptor (AR) (AID 2283346);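 also: radioligand displacement from AR measured by scintillation counting in a cell-free assay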
Sequence of chimpanzee Androgen Receptor (AR), AR (gene 747460) (O97775 whole entry, looked up): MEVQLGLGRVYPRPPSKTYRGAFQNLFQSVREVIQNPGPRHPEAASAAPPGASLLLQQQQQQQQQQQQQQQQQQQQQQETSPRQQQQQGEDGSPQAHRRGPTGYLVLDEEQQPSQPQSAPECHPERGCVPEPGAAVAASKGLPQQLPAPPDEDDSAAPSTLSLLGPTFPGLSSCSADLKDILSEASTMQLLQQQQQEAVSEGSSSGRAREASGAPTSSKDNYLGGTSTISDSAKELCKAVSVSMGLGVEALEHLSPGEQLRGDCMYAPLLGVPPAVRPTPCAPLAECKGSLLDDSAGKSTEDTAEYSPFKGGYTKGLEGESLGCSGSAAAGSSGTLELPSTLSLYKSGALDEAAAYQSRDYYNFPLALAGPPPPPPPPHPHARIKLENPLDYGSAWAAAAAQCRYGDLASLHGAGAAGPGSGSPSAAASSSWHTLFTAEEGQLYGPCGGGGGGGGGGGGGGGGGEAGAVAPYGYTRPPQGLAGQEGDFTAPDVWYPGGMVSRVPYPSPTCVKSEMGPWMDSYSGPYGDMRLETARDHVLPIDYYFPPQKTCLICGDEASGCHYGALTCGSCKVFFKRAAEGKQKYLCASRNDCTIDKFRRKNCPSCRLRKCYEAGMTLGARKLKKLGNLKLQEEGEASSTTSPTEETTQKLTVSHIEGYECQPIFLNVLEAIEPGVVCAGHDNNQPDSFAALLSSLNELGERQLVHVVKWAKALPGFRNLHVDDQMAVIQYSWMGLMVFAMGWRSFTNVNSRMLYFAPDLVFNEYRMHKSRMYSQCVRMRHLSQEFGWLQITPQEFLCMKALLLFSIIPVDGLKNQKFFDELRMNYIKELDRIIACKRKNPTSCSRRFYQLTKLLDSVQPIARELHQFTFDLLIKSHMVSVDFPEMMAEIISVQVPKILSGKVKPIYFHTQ
Method in brief: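 Cell-free competition binding with insect-cell (Sf9/Sf21) extracted chimpanzee AR; scintillation signal from lysate at 72 h. Screened in duplicate at 25 uM, then concentration-response for actives; fitting relative to DMSO.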

[4] = biological target: Estrogen receptor (Homo sapiens) (UniProt P03372); assay: OT_ER_ERaERa_1440: Odyssey Thera (OT) 24-hour HEK293T Protein-Complementation Assay for Estrogen Receptor-alpha/-alpha Homodimer (AID 2283349);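 also: hits raise fluorescence above DMSO for agonists and antagonists alike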
Sequence of Estrogen receptor (Homo sapiens) (P03372 whole entry, looked up, the tested form may be a part): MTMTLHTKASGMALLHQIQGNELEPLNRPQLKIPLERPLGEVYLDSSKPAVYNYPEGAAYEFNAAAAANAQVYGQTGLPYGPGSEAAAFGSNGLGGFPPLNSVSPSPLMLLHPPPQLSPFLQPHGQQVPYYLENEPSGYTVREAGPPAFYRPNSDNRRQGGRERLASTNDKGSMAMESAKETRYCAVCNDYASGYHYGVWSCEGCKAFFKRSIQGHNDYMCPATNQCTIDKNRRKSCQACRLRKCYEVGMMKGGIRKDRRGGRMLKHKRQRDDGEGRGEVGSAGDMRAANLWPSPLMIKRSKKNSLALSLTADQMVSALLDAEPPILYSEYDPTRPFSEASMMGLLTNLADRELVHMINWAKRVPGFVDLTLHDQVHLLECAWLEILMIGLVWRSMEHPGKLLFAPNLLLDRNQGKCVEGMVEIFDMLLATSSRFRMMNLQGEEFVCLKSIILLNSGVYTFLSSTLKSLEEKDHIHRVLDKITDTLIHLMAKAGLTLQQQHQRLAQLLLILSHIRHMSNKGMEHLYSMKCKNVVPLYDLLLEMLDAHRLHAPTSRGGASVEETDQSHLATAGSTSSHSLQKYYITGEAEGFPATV
Method in brief: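 Protein-fragment complementation between two human ERα ligand-binding domains (aa 310-547) in stably transfected HEK293T cells was monitored after 24 h treatment, using fluorescence intensity relative to vehicle controls.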

[5] = biological target: Sodium channel protein type 1 subunit alpha (Rattus norvegicus) (UniProt P04774); assay: NVS_IC_rNaCh_site2: NovaScreen (NVS) Ion Channel Assay for rat Sodium Channel, Site 2 (NaCh) (AID 2283322);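 also: hit means loss of radioligand binding signal relative to DMSO so AC50 marks displacement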
Method in brief: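 Membranes: rat forebrain. Format: competitive radioligand displacement, filter separation, scintillation readout, 1 h exposure. Primary screen in duplicate at 25 uM; actives retested in concentration series.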

[6] = biological target: human Peripheral-type Benzodiazepine Receptor (PBR), TSPO (gene 706) (UniProt P30536); assay: NVS_MP_hPBR: NovaScreen (NVS) Membrane Protein Assay for human Peripheral-type Benzodiazepine Receptor (PBR) (AID 2283331);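 also: hits reduce radioligand binding relative to DMSO baseline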
Sequence of human Peripheral-type Benzodiazepine Receptor (PBR), TSPO (gene 706) (P30536 whole entry, looked up): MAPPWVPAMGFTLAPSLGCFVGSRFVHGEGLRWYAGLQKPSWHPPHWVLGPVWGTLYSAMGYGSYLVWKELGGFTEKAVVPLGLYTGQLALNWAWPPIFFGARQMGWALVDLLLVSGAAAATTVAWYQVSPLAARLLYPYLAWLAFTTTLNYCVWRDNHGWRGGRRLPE
Method in brief: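 Scintillation counts of filter-bound radioligand served as read-out after 1 h chemical dosing of human colonic membrane preparations. Activity was scored as signal loss against DMSO; initial duplicates at 25 uM, confirmatory concentration series afterward.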

[7] = biological target: rat Peripheral-type Benzodiazepine Receptor (PBR), Tspo (gene 24230) (UniProt P16257); assay: NVS_MP_rPBR: NovaScreen (NVS) Membrane Protein Assay for rat Peripheral-type Benzodiazepine Receptor (PBR) (AID 2283335)
Sequence of rat Peripheral-type Benzodiazepine Receptor (PBR), Tspo (gene 24230) (P16257 whole entry, looked up): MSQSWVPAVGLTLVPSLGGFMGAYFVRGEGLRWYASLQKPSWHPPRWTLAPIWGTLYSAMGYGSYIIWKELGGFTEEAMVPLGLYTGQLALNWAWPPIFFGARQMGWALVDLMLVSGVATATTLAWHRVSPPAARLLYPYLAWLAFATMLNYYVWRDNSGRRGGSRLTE
Method in brief: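 Radioligand displacement, rat kidney membrane prep, 1 h exposure, filter-based scintillation read; DMSO baseline, loss-of-signal scored. Primary screen at 25 uM in duplicate, actives followed up in concentration series.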

[8] = biological target: human Androgen Receptor (AR), AR (gene 367) (UniProt P10275); assay: NVS_NR_hAR: NovaScreen (NVS) Nuclear Receptor Binding Assay for human Androgen Receptor (AR) (AID 2283332)
Sequence of human Androgen Receptor (AR), AR (gene 367) (P10275 whole entry, looked up): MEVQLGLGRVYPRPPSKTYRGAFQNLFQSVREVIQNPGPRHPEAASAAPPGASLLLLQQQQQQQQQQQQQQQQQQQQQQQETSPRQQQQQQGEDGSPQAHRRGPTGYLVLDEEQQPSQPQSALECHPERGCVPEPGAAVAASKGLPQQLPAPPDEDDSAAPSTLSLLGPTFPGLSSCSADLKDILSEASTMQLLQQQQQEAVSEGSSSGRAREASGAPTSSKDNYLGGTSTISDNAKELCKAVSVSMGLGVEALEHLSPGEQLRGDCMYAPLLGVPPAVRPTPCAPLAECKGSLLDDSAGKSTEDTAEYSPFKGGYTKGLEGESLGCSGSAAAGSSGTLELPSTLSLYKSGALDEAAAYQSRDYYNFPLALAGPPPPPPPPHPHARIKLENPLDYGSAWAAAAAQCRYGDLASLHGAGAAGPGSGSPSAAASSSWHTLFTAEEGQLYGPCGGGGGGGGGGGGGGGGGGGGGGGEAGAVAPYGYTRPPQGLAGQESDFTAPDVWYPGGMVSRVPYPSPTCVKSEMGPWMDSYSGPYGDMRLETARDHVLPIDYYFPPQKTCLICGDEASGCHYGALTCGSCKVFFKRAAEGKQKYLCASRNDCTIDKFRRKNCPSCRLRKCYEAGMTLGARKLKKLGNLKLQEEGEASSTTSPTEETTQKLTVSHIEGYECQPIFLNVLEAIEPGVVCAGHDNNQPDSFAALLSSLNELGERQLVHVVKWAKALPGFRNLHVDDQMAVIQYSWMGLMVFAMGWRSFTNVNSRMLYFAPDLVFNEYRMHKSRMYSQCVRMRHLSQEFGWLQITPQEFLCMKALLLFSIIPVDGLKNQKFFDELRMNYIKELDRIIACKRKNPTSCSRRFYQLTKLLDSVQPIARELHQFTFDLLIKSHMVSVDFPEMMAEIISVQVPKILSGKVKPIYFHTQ
Method in brief: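 Radioligand competitive binding, scintillation read-out, in cell-free extract from LnCAP, measured 20 h after dosing. Screened first in duplicate at 25 uM, then concentration series for actives; activity fitted against DMSO.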

[9] = biological target: Estrogen receptor (Homo sapiens) (UniProt P03372); assay: NVS_NR_hER: NovaScreen (NVS) Nuclear Receptor Binding Assay for human Estrogen Receptor (ER) (AID 2283348)
Method in brief: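 Scintillation signal from bound radioligand was measured 18 hours after chemical addition to cell-free MCF7 protein extracts, with DMSO as baseline. Activity was scored as signal loss; compounds ran first at 25 uM in duplicate.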

[10] = NVS_IC_rCaBTZCHL: NovaScreen (NVS) Ion Channel Assay for Calcium Channel, Type L, Benzothiazepine Site (CaBTZCHL) (AID 2283337)
Method in brief: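 Radioligand binding to the benzothiazepine site of L-type Ca channels in rat cortical membranes (cell-free), 1.5 h after dosing; filter-based scintillation counting. Loss of signal relative to DMSO baseline; primary single-concentration screen at 25 uM, actives then run in concentration series.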

[11] = biological target: human Constitutive Androstane Receptor (CAR), NR1I3 (gene 9970) (UniProt Q14994); assay: NVS_NR_hCAR_Antagonist: NovaScreen (NVS) Nuclear Receptor Binding Assay for human Constitutive Androstane Receptor Antagonism (CAR) (AID 2283344)
Sequence of human Constitutive Androstane Receptor (CAR), NR1I3 (gene 9970) (Q14994 whole entry, looked up): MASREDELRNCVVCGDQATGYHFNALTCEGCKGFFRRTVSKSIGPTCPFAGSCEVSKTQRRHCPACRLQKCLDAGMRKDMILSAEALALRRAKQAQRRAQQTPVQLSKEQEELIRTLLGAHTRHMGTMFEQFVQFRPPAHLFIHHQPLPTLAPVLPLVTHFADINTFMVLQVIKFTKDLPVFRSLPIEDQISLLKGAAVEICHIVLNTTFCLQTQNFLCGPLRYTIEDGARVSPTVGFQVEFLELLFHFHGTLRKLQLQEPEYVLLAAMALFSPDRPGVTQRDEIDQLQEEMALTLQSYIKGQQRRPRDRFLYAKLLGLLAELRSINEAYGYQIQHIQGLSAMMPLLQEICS
Method in brief: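 Cell-free TR-FRET binding read 1 h after dosing, antagonist mode; loss of signal versus DMSO baseline. Primary screen in duplicate at a single 25 uM; actives retested in concentration series.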

O=C(CCl)Nc1ccccc1
outcome [1]: inactive
outcome [2]: inactive
outcome [3]: inactive
outcome [4]: inactive

CCOP(=S)(OCC)SCS(=O)(=O)C(C)(C)C
outcome [5]: inactive
AC50 [6]: 12900 nM (active)
AC50 [7]: 2020 nM (active)

[F][Sn]([c]1ccccc1)([c]1ccccc1)[c]1ccccc1
outcome [2]: inactive

OC(Cc1ccccc1Cl)(Cn1[nH]cnc1=S)C1(Cl)CC1 (centres undefined)
outcome [8]: inactive
outcome [3]: inactive

CCOC(=O)C(SP(=S)(OC)OC)c1ccccc1 (centres undefined)
AC50 [6]: 13400 nM (active)
AC50 [7]: 7410 nM (active)

O=c1oc2ccccc2c(O)c1C(CC(O)c1ccc(-c2ccc(Br)cc2)cc1)c1ccccc1 (centres undefined)
outcome [2]: inactive
outcome [3]: inactive

O=C1c2ccccc2C(=O)C1C(=O)C(c1ccccc1)c1ccc(Cl)cc1 (centres undefined)
outcome [7]: inactive
outcome [2]: inactive
AC50 [3]: 26400 nM (active)
AC50 [9]: 17600 nM (active)
outcome [4]: inactive

COCC(=O)N(c1c(C)cccc1C)[C@H](C)C(=O)OC
outcome [6]: inactive

O=S(=O)(c1ccc(Cl)cc1)c1cc(Cl)c(Cl)cc1Cl
outcome [2]: inactive

O=C1C=CC(=O)c2ccccc21
AC50 [8]: 33900 nM (active)

Cc1ccccc1OP(=O)(Oc1ccccc1)Oc1ccccc1
AC50 [6]: 1280 nM (active)
AC50 [7]: 284 nM (active)

Cc1ccccc1OP(=O)(Oc1ccccc1C)Oc1ccccc1C
AC50 [6]: 800 nM (active)
AC50 [7]: 17100 nM (active)

[Cl][Sn]([c]1ccccc1)([c]1ccccc1)[c]1ccccc1
AC50 [8]: 746 nM (active)
outcome [3]: inactive

CCCCOP(=O)(CCCC)OCCCC
AC50 [6]: 6980 nM (active)
AC50 [7]: 1620 nM (active)

CCOP(=S)(OCC)OP(=S)(OCC)OCC
AC50 [7]: 17800 nM (active)

O=S(=O)(C(Cl)(Cl)Cl)C(Cl)(Cl)Cl
outcome [10]: inactive

Brc1ccc(Br)cc1
outcome [10]: inactive

CC1(C)[C@H](C(=O)O[C@H](C#N)c2cccc(Oc3ccccc3)c2)[C@@H]1/C=C(\Cl)C(F)(F)F
outcome [7]: inactive

Cc1cc(SCc2sc(-c3ccc(C(F)(F)F)c(F)c3)nc2C)ccc1OCC(=O)O
outcome [2]: inactive
outcome [9]: inactive

Cc1cc(C(C)(C)c2ccc(O)c(C)c2)ccc1O
AC50 [8]: 2930 nM (active)
outcome [7]: inactive
outcome [3]: inactive
outcome [9]: inactive

Nc1c(Oc2ccccc2)cc(O)c2c1C(=O)c1ccccc1C2=O
outcome [8]: inactive
outcome [3]: inactive

COC(=O)Nc1cccc(OC(=O)Nc2cccc(C)c2)c1
AC50 [6]: 323 nM (active)

OCC(c1ccc(Cl)cc1)c1ccc(Cl)cc1
outcome [2]: inactive

CC(C)O.CC(C)O.OCCN(CCO)CCO.OCCN(CCO)CCO.[Ti]
AC50 [11]: 25000 nM (active)

CCOP(=S)(OCC)O/N=C(\C#N)c1ccccc1
outcome [6]: inactive
AC50 [7]: 16200 nM (active)

CC(C)[C@@H](Nc1ccc(C(F)(F)F)cc1Cl)C(=O)OC(C#N)c1cccc(Oc2ccccc2)c1 (some centres undefined)
outcome [2]: inactive
outcome [9]: inactive

Cc1ccc(OP(=O)(Oc2ccc(C)cc2C)Oc2ccc(C)cc2C)c(C)c1
AC50 [6]: 422 nM (active)
AC50 [7]: 1060 nM (active)

O=[N+]([O-])c1ccc(Nc2ccccc2)cc1
outcome [7]: inactive
outcome [9]: inactive

CCOP(=O)(OCC)OC(=CCl)c1ccc(Cl)cc1Cl
AC50 [6]: 2120 nM (active)
AC50 [7]: 1650 nM (active)
outcome [2]: inactive

Cc1cccc(OP(=O)(Oc2cccc(C)c2)Oc2cccc(C)c2)c1
AC50 [6]: 1790 nM (active)
AC50 [7]: 1260 nM (active)

CC(C)(C1CCC(O)CC1)C1CCC(O)CC1 (centres undefined)
outcome [2]: inactive

Nc1nc(N)nc(Cl)n1
outcome [10]: inactive

N#CCC#N
outcome [1]: inactive
outcome [4]: inactive

CCOC(=O)CCN(SN(C)C(=O)Oc1cccc2c1OC(C)(C)C2)C(C)C
AC50 [6]: 5060 nM (active)
AC50 [7]: 4910 nM (active)
